A selection: hits, their analogues and other compounds. The true share with any hit is near 4.9%.
tim10-1 inh = inhibits growth of tim10-1 mutant yeast. 330,000 compounds, 2.2% hits. S. cerevisiae tim10-1 ts strain growth, BacTiter-Glo, 24 h. AID 463190. inhibition, % at 20 µM;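 active = inhibition of at least 40%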;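 note: mutant grown at 25 °C; 0% = DMSO wells with yeast and 100% = wells holding no yeast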
NALP1 yeast inh = inhibitors of NALP1 inflammasome in yeast; inhibition, % at 10 µM; S. cerevisiae NALP1/ASC/caspase-1 growth, X-gal OD620, 72 h; AID 2071; 280,000 compounds, 0.61% hits; in the data active = inhibition mostly above about 24%, no sharp cut-off; inactive = mostly below about 32%
TIM10 inh = TIM10 yeast growth inhibition; S. cerevisiae TIM10 strain growth, BacTiter-Glo luminescence, 24 h; inhibition, % at 10 µM; 330,000 compounds, 1.4% hits;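 active = inhibition of 40% or more at the single tested concentration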;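 note: wild-type TIM10 isogenic control strain grown at permissive 25 °C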
SKKanGAS inh = inhibitors of SKKanGAS S. pyogenes growth in kanamycin (SK-promoter or general growth effect). inhibition, % at 7.5 µM. BacTiter-Glo, 6 h. 300,000 compounds, 1.3% hits. AID 1662;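 active = mean replicate score, as percent of positive control median, at least 50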;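 note: strain carries kanamycin resistance gene driven by streptokinase promoter and grows in 40 µg/ml kanamycin; loss of luminescence reflects streptokinase promoter inhibition or plain growth inhibition; 0% = median of DMSO wells and 100% = positive control at its reference dose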
tim23-1 inh = tim23-1 yeast growth inhibition | S. cerevisiae tim23-1 growth, BacTiter-Glo luminescence, 24 h | inhibition, % at 20 µM | 330,000 compounds, 1.3% hits;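 active = growth inhibition of the mutant yeast at or above 50%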;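 note: temperature-sensitive mutant grown at 25 °C; plate controls were DMSO-treated mutant yeast for no effect and medium wells lacking yeast for full effect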
NALP3 yeast inh = inhibitors of NALP3 inflammasome in yeast; Yeast reconstituted NLRP3/ASC/caspase-1, beta-gal luminescence, 24 h; inhibition, % at 10 µM; 330,000 compounds, 0.39% hits;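 active = inhibition of 50% or more; inactive = inhibition below 50%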;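 note: plate controls were induced DMSO wells for no effect and uninduced yeast grown without galactose for full effect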
tim10 confirm = confirmation of TIM10 yeast growth inhibitors. shares compounds with TIM10 inh. S. cerevisiae tim10 strain growth, BacTiter-Glo luminescence, 24 h. inhibition, % at 10 µM. 4,600 compounds, 63% hits. AID 463215;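 active = inhibition of yeast growth at or above a set limit in either of two replicates at 10 µM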;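 note: this counterscreen used the strain with wild-type TIM10; 0% = yeast with DMSO and 100% = medium wells lacking yeast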
Active calls of the source: *; . = no result given.

SMILES	tim10-1 inh	NALP1 yeast inh	TIM10 inh	SKKanGAS inh	tim23-1 inh	NALP3 yeast inh	tim10 confirm
C=CCNc1nc(N)c([N+](=O)[O-])c(Nc2ccccc2OC)n1	34	3	41*	4	31	21	69*
CCOC(=O)C1=C(C)N(CCCC(=O)O)C(=O)NC1c1ccccc1OS(=O)(=O)c1ccccc1[N+](=O)[O-] (configuration not stated)	-18	.	97*	4	-4	18	-11
CCCC(=O)NC(=S)Nc1ccc(NC(=O)c2cccs2)cc1	-14	11	45*	15	20	2	18
CC1=CC(=O)C(C(C)C)=C/C1=N/OC(=O)c1cccc([N+](=O)[O-])c1	37	34	43*	-5	47	-11	32*
CCOC(=O)C1CCN(Cc2cccc(OCc3ccccc3)c2)CC1	8	16	4	3	19	26	.
COCc1[nH]nc2c1C(c1sccc1C)C(C#N)=C(N)O2 (configuration not stated)	34	-13	53*	-5	31	21	28*
CN1CCC(=NNC(=O)CN(c2cccc([N+](=O)[O-])c2)S(=O)(=O)c2ccccc2)CC1	9	16	5	7	14	5	.
CCOc1ccc(S(=O)(=O)N2CCN(C(=O)c3cc4ccccc4o3)CC2)cc1	17	.	19	.	43	20	.
O=C(Cc1cccs1)N(Cc1ccco1)C1(C(=O)NC2CCCCC2)CCCCC1	28	19	43*	2	21	1	10
O=C(N/N=C/c1ccccc1[N+](=O)[O-])C(=O)N1CCCC1	4	0	1	-18	6	3	.
O=C(Nc1cccc2ccccc12)N1CCc2ccccc2C1	24	1	40*	1	15	27	-20
O=C(c1ccccc1)c1ccc(OCC(O)CNCc2ccc(F)cc2)cc1 (configuration not stated)	.	8	.	-5	.	.	.
CC1(C)C([N+](=O)[O-])C(c2ccc(Cl)cc2)NC(c2ccc(Cl)cc2)C1[N+](=O)[O-] (configuration not stated)	37	15	42*	38	30	-13	38*
CN(C)N=C1c2cc(S(=O)(=O)N(C)C)ccc2-c2ccc(S(=O)(=O)N(C)C)cc21	25	9	10	-2	13	5	.
O=C(NC1CCCCCCC1)NC1CCCCC1	30	10	50*	6	33	26	23
COc1cc(C=O)ccc1OCc1ccncc1	15	6	13	-8	0	11	.
Cc1cccc(NC(=O)CSc2nc3nc4c(cc3c(=O)n2-c2ccccc2)CCCC4)c1	29	35	15	21	17	15	.
O=C(N/N=C/c1c(O)ccc2ccccc12)c1cccnc1	13	23	42*	24	42	11	37*
O=C(NC1=NCCS1)c1csc2ccccc12	34	21	44*	-1	28	29	28
CC12CCC(=O)N1C(C(=O)N1CCN(c3ccc([N+](=O)[O-])cc3)CC1)CS2 (configuration not stated)	9	.	-4	.	12	19	.
Cc1ccc(N/N=C(/Sc2nnnn2-c2ccccc2)C(=O)c2ccccc2)cc1	16	2	22	12	31	5	.
O=C(Nc1cccc([N+](=O)[O-])c1)ONC1=NCCCCC1	15	.	-4	-8	2	0	.
O=C1c2ccccc2C(=O)c2cc(NC(=O)C3CC3)ccc21	34	46	44*	-10	38	36	16
Cc1ccccc1C1=N/C(=C/c2cccs2)C(=O)O1	31	8	51*	-23	17	5	15
Cc1ccc(OCC(=O)NCCCNC(=O)c2ccncc2)cc1	14	2	-7	-14	14	6	.
SMILES	tim10-1 inh	NALP1 yeast inh	TIM10 inh	SKKanGAS inh	tim23-1 inh	NALP3 yeast inh	tim10 confirm
COc1ccc(C(CNC(=O)CN(C)S(=O)(=O)c2ccc(C)cc2)N2CCCC2)cc1 (configuration not stated)	-9	.	-13	.	-4	9	.
CCS(=O)(=O)c1ncc(Cl)c(C(=O)Nc2ccccc2OC)n1	-5	-1	-14	1	18	15	.
O=C(CCCOc1ccc(Cl)cc1Cl)N/N=C/c1ccccc1O	-1	20	41*	33	39	12	40*
N=c1c2c(-c3ccccc3)c(-c3ccccc3)n(Cc3ccco3)c2ncn1CCCn1ccnc1	.	35	.	4	.	.	.
O=C1N=C(N2CCCC2C(=O)O)S/C1=C\c1ccco1 (configuration not stated)	-5	17	-14	0	-4	-5	.
CC1CCN(C(=O)C(NS(=O)(=O)c2cccc3nsnc23)C(C)C)CC1 (configuration not stated)	19	5	-4	5	14	11	.
CCN(CC)C(=O)Oc1ccc2c(=O)c(-c3ccc(OC)cc3)c(C)oc2c1	36	2	45*	9	33	19	30
O=C1Nc2cc(C(=O)NCC3CCCO3)ccc2S/C1=C/c1ccccc1F (configuration not stated)	12	0	0	45	16	13	.
CCn1cc(Br)c(C(=O)Nc2ccc(Cl)c(Cl)c2)n1	38	14	62*	-1	24	-4	45*
COc1ccc2[nH]c3c(c2c1)CCN1C(=O)C(CC(=O)NCCCn2ccnc2)C[C@H](C(=O)N2CCCCC2)[C@@]31C (some centres not stated)	-4	.	-18	.	19	.	.
COc1ccc(S(=O)(=O)N2CCCCC2)cc1NC(=O)CN(Cc1ccco1)Cc1ccco1	13	.	-10	.	18	12	.
COc1cc(C(=S)N2CCN(c3cccc(Cl)c3)CC2)ccc1O	24	-10	41*	0	40	-27	46*
Cc1oc2c(CN3CCCC(C)C3)c(O)ccc2c(=O)c1-c1ccccc1 (configuration not stated)	7	17	3	1	4	18	.
C=C(C)COc1ccc(-c2[nH]ncc2-c2ccc(Br)cc2)c(O)c1	-7	19	49*	65*	27	1	-18
CCN(C[C@H]1N[C@@](Cc2ccccc2)(C(=O)OC)[C@H]2C(=O)N(Cc3ccccc3)C(=O)[C@@H]12)C(=O)Nc1ccc(Cl)cc1	18	.	13	.	23	30	.
CC(C)=CC(=O)N1CCCC(N2CCN(c3ccc(F)cc3)CC2)C1 (configuration not stated)	-13	13	-11	3	0	13	.
CCOC(=O)N1CCN(Cc2nc3cc([N+](=O)[O-])ccc3n2C)CC1	27	-7	-4	3	17	11	.
Cc1cc(CC(C)C)n(-c2nc3ccccc3c(=O)n2OCc2ccccc2)n1	34	16	40*	19	38	0	37*
C#CCOCCOCCOCCNc1nc(N2CCN(C(=O)CCCCCCCCCCNC(=O)[C@H](CCCCN)n3cc(C[C@@H](C)CC)nn3)CC2)nc(N2CCN(C(=O)CCCCCCCCCCNC(=O)[C@H](CCCN=C(N)N)n3cc(C[C@@H](C)CC)nn3)CC2)n1	29	.	-6	.	47	11	.
Cc1cccc(CSc2nc3c(c(-c4cccs4)c2C#N)CN(C)CC3)c1	20	43	22	-4	23	-11	.
COc1ccc(C(=O)N2CC3(CC(c4cccc(NC(=O)CC(c5ccccc5)c5ccccc5)c4)=NO3)C[C@H]2C(N)=O)cc1 (some centres not stated)	24	.	96*	31	22	13	-5

Source: PubChem BioAssay (several laboratories)
